Screening data (PubChem BioAssay)
GLD-1 TGE inh: GLD-1-TGE RNA interaction inhibition (C. elegans); Q17339; purified GLD-1 + fluorescein TGE RNA, fluorescence polarization; inhibition, % at 5.96 µM; 0.44% of 320,000 active; AID 2280;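 active = percent inhibition above a per-plate cutoff, the plate mean of test compounds plus 3 SD, cut at about 30% in these data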
Target sequence (Q17339 whole entry, looked up): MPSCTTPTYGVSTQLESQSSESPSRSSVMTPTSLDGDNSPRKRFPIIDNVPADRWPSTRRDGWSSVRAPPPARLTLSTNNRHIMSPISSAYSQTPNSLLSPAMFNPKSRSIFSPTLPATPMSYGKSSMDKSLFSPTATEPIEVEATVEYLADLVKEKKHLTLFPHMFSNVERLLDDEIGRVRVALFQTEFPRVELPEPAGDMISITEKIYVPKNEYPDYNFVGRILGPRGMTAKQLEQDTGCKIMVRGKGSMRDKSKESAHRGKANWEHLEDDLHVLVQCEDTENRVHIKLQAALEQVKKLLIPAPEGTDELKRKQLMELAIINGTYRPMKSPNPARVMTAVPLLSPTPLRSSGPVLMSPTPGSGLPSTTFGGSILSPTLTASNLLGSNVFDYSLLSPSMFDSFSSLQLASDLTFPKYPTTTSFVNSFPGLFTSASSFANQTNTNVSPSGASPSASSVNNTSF
Mcl1-Bid inh: Mcl-1/Bid interaction inhibition; AID 1021; TR-FRET Mcl-1/Bid-Dy647 peptide binding, 1536-well; inhibition, % at 21.7 µM; 0.97% of 220,000 active;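 active = compounds that cut the binding signal by more than half at the single screening dose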;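 note: His-tagged Mcl-1 with europium anti-His antibody binding Bid BH3 peptide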
Mcl-1 Bim block: human Bim-Mcl-1 interaction inhibition; Q07820; Bead-based flow cytometry, Bim peptide-Mcl-1 binding; 0.1% of 190,000 active; inhibition, % at 10 µM; AID 1009; in the data active = inhibition above about 40%
MCL1-BIM inh: inhibitors of human MCL1 binding to BIM-BH3 peptide | Q07820 | GST-MCL1 / FITC-Bim-BH3 fluorescence polarization | inhibition, % at 10.9 µM | 0.68% of 320,000 active | AID 2057;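 active = inhibition above the mean inhibition of all tested compounds plus 3 SD, set per campaign, cut at about 40% in these data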;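 note: higher means more loss of mP so more displacement of Bim peptide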
Mcl1-Noxa inh: Mcl-1/Noxa interaction inhibition; TR-FRET Mcl-1/Noxa peptide binding, 2 h; AID 1022; inhibition, % at 21.7 µM; Q07820; 1.5% of 220,000 active;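 active = compounds that cut the protein-peptide binding signal by more than 50% relative to plate controls in a single-dose test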;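 note: His-tagged Mcl-1 with rhodamine Noxa BH3 peptide and terbium anti-His antibody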
BCLXL inh: inhibitors of human Bcl-xL; inhibition, % at 10.9 µM; 0.7% of 320,000 active; Q07817; GST-Bcl-xL / FITC-Bim BH3 peptide fluorescence polarization; AID 2129;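 active = inhibition above the mean of all tested compounds plus 3 SD, cutoff set per campaign, cut at about 30% in these data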;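 note: inhibitors lower millipolarization by displacing the labeled peptide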
Target sequence (Q07817 whole entry, looked up): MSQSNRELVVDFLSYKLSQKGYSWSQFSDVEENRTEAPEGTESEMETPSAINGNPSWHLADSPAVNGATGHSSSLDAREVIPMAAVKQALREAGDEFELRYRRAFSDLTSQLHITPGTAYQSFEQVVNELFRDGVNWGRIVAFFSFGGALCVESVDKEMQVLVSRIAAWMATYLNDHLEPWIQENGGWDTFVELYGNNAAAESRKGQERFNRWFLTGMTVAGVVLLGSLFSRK
Of the large screens only hits and unclear results are named; the others gave an inactive call. The list is not random: actives were taken first. Their share in the collection is about 2.3%.

CN1C2C=C3C(C#N)=C(N)C(C#N)(C#N)[C@@H](c4ccsc4)[C@@H]3C1CC2 (some centres undefined)	Mcl-1 Bim block 53.0
O=C(CS(=O)(=O)c1ccc(F)cc1)NCc1ccccc1	none (no result: Mcl1-Bid inh, Mcl-1 Bim block, Mcl1-Noxa inh)
O=C(O)c1ccc(Nc2nc(-c3cccnc3)cs2)cc1O	none (no result: Mcl1-Bid inh, Mcl-1 Bim block, Mcl1-Noxa inh)
Cc1cc2ccccc2n1CCNC(=O)C1CCCC1	none
COc1cccc(C2=Nc3cccc4cccc(c34)N2)c1	Mcl1-Noxa inh 57.3
O=C(NC1CCCCC1)C(c1ccc2ncccc2c1)N(Cc1ccccc1)C(=O)c1ccc2c(c1)OCCO2 (centres undefined)	Mcl1-Bid inh 86, Mcl1-Noxa inh 61
CC1(C)CC[C@]2(C(=O)O)[C@H](O)C[C@]3(C)C(=CCC4[C@@]5(C)C[C@H](O)[C@H](O)[C@@](C)(CO)C5CC[C@]43C)[C@@H]2C1 (some centres undefined)	none (no result: Mcl1-Bid inh, Mcl-1 Bim block, Mcl1-Noxa inh)
N#CC1=C(S)N(c2ccccc2)C(c2ccc(-c3cc(Cl)ccc3Cl)o2)NC1=O (centres undefined)	Mcl1-Noxa inh 76
Cc1ccc(OCC(=O)NCc2ccco2)c([N+](=O)[O-])n1	Mcl1-Bid inh 79.6
O=C(c1cccc(-c2ccccc2)c1)N1CC[C@@H](N2CCC(O)CC2)[C@H](O)C1	none (no result: Mcl1-Bid inh, Mcl-1 Bim block, Mcl1-Noxa inh)
O=c1/c(=C/c2ccc(O)c([N+](=O)[O-])c2)sc2nc3ccccc3n12	Mcl1-Noxa inh 80 (no result: GLD-1 TGE inh, MCL1-BIM inh, BCLXL inh)
CC1Oc2ccccc2N(CC(=O)N2CCCCCC2)C1=O (centres undefined)	none (no result: Mcl1-Bid inh, Mcl-1 Bim block, Mcl1-Noxa inh)
C=CCOC(=O)/C=C/C(=O)NC(N)=O	Mcl1-Bid inh 75 (no result: Mcl-1 Bim block)
Cc1cc(C)n2nc(SCC(=O)N3CCC(C(=O)O)CC3)nc2n1	none (no result: Mcl1-Bid inh, Mcl-1 Bim block, MCL1-BIM inh, Mcl1-Noxa inh, BCLXL inh)
O=C(NCCNC1CCC(c2ccccc2)CC1)c1ccc(F)cc1 (centres undefined)	none
CC1CC(C)CN(CCCNC(=O)C2CCCN(c3ncnc4c3nc3n4CCCCC3)C2)C1 (centres undefined)	GLD-1 TGE inh 41 (no result: Mcl1-Bid inh, Mcl-1 Bim block, Mcl1-Noxa inh)
CSc1nc(NCc2ccco2)c2c3c(sc2n1)CN(C)CC3	Mcl1-Noxa inh 57
COc1ccc(N2CCC(CNS(=O)(=O)c3cccc(C(F)(F)F)c3)C2)cc1 (centres undefined)	Mcl1-Noxa inh 80
COc1ccc(-c2csc(NC(=O)C3CC(=O)N(Cc4ccco4)C3)n2)cc1 (centres undefined)	none
O=S(=O)(Nc1cc(Sc2ncn[nH]2)c(O)c2ccccc12)c1ccccc1	Mcl1-Noxa inh 83.2 (no result: GLD-1 TGE inh, MCL1-BIM inh, BCLXL inh)
O=C(NCC(c1cccnc1)N1CCN(c2ccc(F)cc2)CC1)c1ccco1 (centres undefined)	BCLXL inh 151
CC(Sc1nc2sc3c(c2c(=O)n1-c1ccccc1)CCCC3)C(=O)O (centres undefined)	none (no result: Mcl-1 Bim block)
Clc1ccc2c(N/N=C/c3ccccc3Br)ccnc2c1	Mcl1-Bid inh 63.2, Mcl1-Noxa inh 58.0
NNC(=O)CNc1ccccc1Cl	none
CCOC(=O)c1c(C)oc2c1c(C=NCc1ccccn1)c(O)c1ccccc12	none (no result: GLD-1 TGE inh, MCL1-BIM inh, BCLXL inh)
Oc1c(Cl)cc(Cl)cc1CNc1nc2ccccc2[nH]1	none (no result: Mcl1-Bid inh, Mcl-1 Bim block, Mcl1-Noxa inh)
CSc1nc(SCC(=O)NCc2ccco2)c2c3c(sc2n1)CN(C)CC3	Mcl1-Noxa inh 84
COc1ccc(C(c2c(O)nc[nH]c2=O)c2c(O)nc[nH]c2=O)cc1	none (no result: Mcl-1 Bim block)
O=C(OCC(=O)N1CCCC1=O)C1COc2ccccc2O1 (centres undefined)	Mcl1-Noxa inh 58
CCc1ccc2c(COn3nnc4ccc(S(=O)(=O)N(C)C)cc43)cc(=O)oc2c1	Mcl1-Bid inh 53
N=C(N)c1ccc(Cl)cc1	none
Cc1ccc(C)c(N2CCN(C(=O)c3cc4ccccn4n3)CC2)c1	MCL1-BIM inh 44, BCLXL inh 49
CCC1COCCS(=O)(=O)N1Cc1cccc(C(F)(F)F)c1 (centres undefined)	none (no result: Mcl1-Bid inh, Mcl-1 Bim block, Mcl1-Noxa inh)
CN(c1cccc(NC(=O)c2ccccc2N(C)S(C)(=O)=O)c1)S(C)(=O)=O	Mcl1-Bid inh 68
CC(C)Oc1ccc(S(=O)(=O)N2CCCCC2)cc1NC(=O)CN1C(=O)NC2(CCCC2)C1=O	none (no result: Mcl1-Bid inh, Mcl-1 Bim block, Mcl1-Noxa inh)
CC(C)(C)NS(=O)(=O)c1ccc(C(=O)Nc2ccc3c(c2)OCO3)cc1	none (no result: Mcl1-Bid inh, Mcl-1 Bim block, Mcl1-Noxa inh)
O=C(Nc1cnn(C23CC4CC(CC(C4)C2)C3)c1)c1cnn2c(C(F)(F)F)cc(-c3ccco3)nc12	Mcl1-Bid inh 79
O=C(COC(=O)C1CCN(S(=O)(=O)c2cc([N+](=O)[O-])ccc2Cl)CC1)Nc1ncc(Cl)cc1Cl	Mcl1-Noxa inh 69
Cc1ccc(CNC(=O)C2(c3cccs3)CCOCC2)cc1	none
CSCC[C@H](NC(=O)OC(C)(C)C)c1nnc(SCC(=O)N(C)C)o1	Mcl1-Noxa inh 67
CCOCCn1c(=NC(=O)/C=C/c2ccccc2Cl)sc2cc(NC(C)=O)ccc21	Mcl1-Bid inh 61.0
COC(CNC(=O)C1CCN(S(=O)(=O)c2ccc3nc4c(c(C(=O)O)c3c2)CC(C)CC4)CC1)OC (centres undefined)	BCLXL inh 31.4 (no result: Mcl1-Bid inh, Mcl-1 Bim block, Mcl1-Noxa inh)
CNc1ccc(Br)cc(C(=O)/C=C/c2cccc(OC)c2OC)c1=O	Mcl1-Noxa inh 70
CCn1c(C)cc(/C=C2\NC(=O)N(Cc3ccc(Cl)cc3)C2=O)c1C	Mcl1-Bid inh 90, Mcl1-Noxa inh 83
COC(=O)c1cc(C(=O)OCC(=O)c2ccc[nH]2)cc([N+](=O)[O-])c1	none (no result: Mcl1-Bid inh, Mcl-1 Bim block, Mcl1-Noxa inh)
C/C(=N\Nc1nc(Cl)c(Cl)cc1Cl)c1ccc(S(=O)(=O)NCc2ccco2)cc1	none
COc1ccc(-c2cc(C(=O)Nc3ccc(O)cc3)c3ccccc3n2)cc1OC	Mcl1-Bid inh 54.3 (no result: Mcl-1 Bim block)
Cc1ccc([N+](=O)[O-])cc1N=Nc1c(C)[nH]n(C(N)=S)c1=O	none (no result: Mcl1-Bid inh, Mcl-1 Bim block, Mcl1-Noxa inh)
O=C(CCCN1C(=O)S/C(=C/C=C/c2ccccc2)C1=O)Nc1ccc(C(=O)O)cc1	none (no result: Mcl1-Bid inh, Mcl-1 Bim block, Mcl1-Noxa inh)
Cc1ccc(-c2nn(CC(=O)NCc3cc(-c4nn(C)c(=O)c5ccccc45)ccc3C)c(=O)c3ccccc23)cc1	Mcl1-Bid inh 79
CC1(C(=O)NNC(=O)C2CCCCC2)CC1(Cl)Cl (centres undefined)	Mcl1-Bid inh 99.0 (no result: Mcl-1 Bim block)
O=C(CCN1C(=O)[C@H]2CC=CC[C@H]2C1=O)NCc1nc(-c2ccc(Cl)cc2)no1	none (no result: Mcl1-Bid inh, Mcl-1 Bim block, Mcl1-Noxa inh)
COc1cc2[nH]c(=S)n(N(C(C)=O)C(C)=O)c(=O)c2cc1OC	Mcl1-Bid inh 97
CCCOc1ccc(C(=O)Nc2ccc(N(C)C)cc2)cc1	Mcl1-Noxa inh 81
CC(Oc1cccc2cccnc12)C(=O)N/N=C/c1ccc2c(c1)OCO2 (centres undefined)	none (no result: Mcl1-Bid inh, Mcl-1 Bim block, Mcl1-Noxa inh)
C=CCN1C(=O)/C(=C2/Sc3ccccc3N2CCCS(=O)(=O)O)SC1=S	Mcl1-Noxa inh 71
Cc1ccc(S(=O)(=O)c2c(N)n(Cc3ccco3)c3nc4ccccc4nc23)cc1	GLD-1 TGE inh 44
COc1ccc(Cn2cc3c(-c4ccc(F)cc4)nnc-3c3cc(OC)c(OC)cc32)cc1	BCLXL inh 47.2
COc1ccc(/C=C(\C#N)C(=O)OCC(=O)NCc2ccccc2)cc1	none
CC1Cc2ccccc2N1C(=O)CN(C)CC(=O)Nc1ccc(OC(F)(F)F)cc1 (centres undefined)	none (no result: Mcl1-Bid inh, Mcl-1 Bim block, Mcl1-Noxa inh)
CN(C(=O)c1coc(=O)c2ccccc12)c1ccc(Br)cc1	none
Cc1ccc2[nH]c3c(c2c1)CN(C(=O)CN1CCCc2ccccc21)CC3	BCLXL inh 33
COc1cc(/C=C2\S/C(=N/S(=O)(=O)c3ccccc3)NC2=O)c([N+](=O)[O-])cc1OC	Mcl1-Noxa inh 57, BCLXL inh 37 (no result: Mcl-1 Bim block)
Cc1ccc(S(=O)(=O)N2[C@@H](c3ccc(Br)cc3)C(C(=O)O)=CC[C@H]2c2ccc3c(c2)OCO3)cc1	none (no result: Mcl1-Bid inh, Mcl-1 Bim block, MCL1-BIM inh, Mcl1-Noxa inh, BCLXL inh)
